NFkB transloc inh – blocks IL-1B driven NFkB nuclear translocation in HUVEC cells; HUVEC IL-1B NFkB p65 nuclear translocation imaging; inhibition, % at 2 µM; actives 0.43% (n = 94,000);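 active = inhibition above about 30% together with a positive call from visual inspection of the well image, limit read from the data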;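 also: nuclear over cytoplasmic p65 intensity ratio measured by imaging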
HUVEC tox IL1B – HUVEC cytotoxicity counter-screen, IL-1B stimulated. HUVEC cell count loss, Hoechst imaging. cell count reduction, % at 2 µM. actives 0.41% (n = 94,000). AID 845;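 active = cell count reduction more than 3 SD above the screen-wide mean, cut at about 70% in these data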
TNAP act mid DEA – human TNAP activation, intermediate phosphate acceptor. P05186. purified TNAP, CDP-star luminescence, 100 mM DEA, 30 min; active compounds read high; scale: 0 levamisole-inhibited, 1 vehicle-only enzyme. activation factor at 20 µM. 64,000 tested, under 10 active;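 active = activation factor of at least 2 at 20 µM, relative to controls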
NFkB transloc pot – enhances IL-1B driven NFkB nuclear translocation | AID 819 | actives 0.3% (n = 94,000) | activation, % at 2 µM | HUVEC IL-1B NFkB p65 nuclear translocation imaging;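 active = activation above 40%, about the mean plus 3 SD, also judged a hit on visual image review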;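 also: percent activation is computed from the nuclear over cytoplasmic p65 intensity ratio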
PLAP activator – activates human placental alkaline phosphatase; P05187; purified PLAP enzyme, luminescent substrate read-out; active compounds read high; activation fold at 20 µM; actives 1.2% (n = 96,000); AID 696; in the data active = activation fold above about 2
Target sequence (P05187 whole entry, looked up): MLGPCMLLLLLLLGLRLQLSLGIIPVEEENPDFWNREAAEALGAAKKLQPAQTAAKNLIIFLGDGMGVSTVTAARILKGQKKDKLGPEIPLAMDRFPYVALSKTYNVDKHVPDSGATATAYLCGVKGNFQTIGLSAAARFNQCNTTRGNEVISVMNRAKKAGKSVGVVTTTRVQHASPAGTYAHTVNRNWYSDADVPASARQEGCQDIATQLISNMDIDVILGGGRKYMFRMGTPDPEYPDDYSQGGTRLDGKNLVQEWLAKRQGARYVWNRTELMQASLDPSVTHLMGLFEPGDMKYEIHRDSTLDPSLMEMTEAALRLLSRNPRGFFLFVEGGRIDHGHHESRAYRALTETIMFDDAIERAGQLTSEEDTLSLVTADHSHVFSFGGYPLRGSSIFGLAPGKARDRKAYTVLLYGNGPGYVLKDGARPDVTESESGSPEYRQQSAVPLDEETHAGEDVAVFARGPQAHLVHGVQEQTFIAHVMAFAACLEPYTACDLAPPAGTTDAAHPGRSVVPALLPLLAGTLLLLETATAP
Numbers stand for hits. In the library only some 2.1% were active in any assay of this set; here they are far more common.

For O=C(c1ncn[nH]1)N1CCN(c2nc(-c3ccccc3)cs2)CC1 the results were NFkB transloc inh inactive, HUVEC tox IL1B inactive, TNAP act mid DEA inactive, NFkB transloc pot inactive and PLAP activator 2.6.
COc1ccccc1NC(=O)CSc1nnc(CNC(=O)COc2ccc(Cl)cc2)o1 was read as NFkB transloc inh inactive, HUVEC tox IL1B inactive, TNAP act mid DEA inactive, NFkB transloc pot 40.3 and PLAP activator inactive.
Screening CN(C)C(=O)CN(C)S(=O)(=O)c1ccc(Cl)cc1 returned NFkB transloc inh 91, HUVEC tox IL1B inactive, TNAP act mid DEA inactive, NFkB transloc pot inactive and PLAP activator inactive.
CC1CC(C)CN(c2nc3c(c(=O)n(C)c(=O)n3C)n2CCSc2nc3ccccc3o2)C1 (configuration not stated) was read as TNAP act mid DEA inactive.
`O=C(CCS(=O)(=O)c1ccccc1)Nc1nc2c(s1)COc1ccccc1-2` gave NFkB transloc inh inactive, HUVEC tox IL1B inactive, TNAP act mid DEA inactive, NFkB transloc pot inactive and PLAP activator inactive.
`COCc1cc(=O)[nH]c(Nc2nc(C)c3ccc(C)cc3n2)n1` gave TNAP act mid DEA inactive.
O=C1CCC(=O)N1c1nc2n(n1)C(c1ccccc1)C=C(c1ccc(Br)cc1)N2 (configuration not stated) was read as NFkB transloc inh inactive, HUVEC tox IL1B inactive, TNAP act mid DEA inactive, NFkB transloc pot inactive and PLAP activator 2.
`CCN(C(=O)CSc1nc2ccccc2n1CCc1ccccc1)C1CCS(=O)(=O)C1` (configuration not stated) gave NFkB transloc inh inactive, HUVEC tox IL1B inactive, NFkB transloc pot inactive and PLAP activator 2.4.
For O=C(CSc1ncccc1-c1nc2ccccc2[nH]1)NCc1ccco1 the results were NFkB transloc inh inactive, HUVEC tox IL1B inactive, TNAP act mid DEA inactive, NFkB transloc pot inactive and PLAP activator 2.
C/C(=N\NC(=O)C1CCCN(S(=O)(=O)c2ccccc2)C1)c1ccccn1 (configuration not stated) was read as NFkB transloc inh inactive, HUVEC tox IL1B inactive, NFkB transloc pot inactive and PLAP activator 2.
`O=C(Nc1cnc2ccccn2c1=O)c1ccc(Cl)cc1` gave NFkB transloc inh inactive, HUVEC tox IL1B inactive, NFkB transloc pot inactive and PLAP activator inactive.
`Cn1c(=O)c2c(nc(SCC(=O)N(C3CCCCC3)C3CCCCC3)n2C)n(C)c1=O` gave NFkB transloc inh inactive, HUVEC tox IL1B inactive and NFkB transloc pot inactive.
Screening O=C(CSc1nnc(-c2ccccc2)o1)OCc1ccccc1 returned NFkB transloc inh inactive, HUVEC tox IL1B inactive, TNAP act mid DEA inactive, NFkB transloc pot 69.2 and PLAP activator inactive.
Screening COc1ccc(N2CCN(C(=O)CSc3nnc4c(C)cc5c(C)cc(C)cc5n34)CC2)cc1 returned NFkB transloc inh inactive, HUVEC tox IL1B inactive, NFkB transloc pot inactive and PLAP activator inactive.
`O=C(c1cc(-n2cnnc2)ccc1Cl)N1CCN(c2nc(-c3ccccc3)cs2)CC1` gave NFkB transloc inh inactive, HUVEC tox IL1B inactive, TNAP act mid DEA inactive, NFkB transloc pot inactive and PLAP activator inactive.
`CCOc1ccc(/C=C/[N+](=O)[O-])c2ccccc12` gave NFkB transloc inh 61, HUVEC tox IL1B inactive, NFkB transloc pot inactive and PLAP activator inactive.
`Cn1c(-c2ccc[nH]c2=O)nc2cc(Cl)ccc21` gave NFkB transloc inh inactive, HUVEC tox IL1B inactive, NFkB transloc pot inactive and PLAP activator inactive.
Cc1ccccc1-c1noc(CCC(=O)NCC2CCCO2)n1 (configuration not stated) was read as NFkB transloc inh inactive, HUVEC tox IL1B 83.8, NFkB transloc pot inactive and PLAP activator inactive.
Cc1sc2nc3c(C(=O)N4CCN(c5ncccn5)CC4)cccn3c(=O)c2c1C was read as TNAP act mid DEA inactive.
For CCn1c(CNC(=O)COc2ccc(C(C)C)cc2)nnc1SCC(=O)Nc1ccccc1F the results were NFkB transloc inh inactive, HUVEC tox IL1B inactive, NFkB transloc pot inactive and PLAP activator 2.
`COC(=O)C1=C(C)N(c2ccc(S(N)(=O)=O)cc2)C(=O)C1` gave NFkB transloc inh inactive, HUVEC tox IL1B inactive, TNAP act mid DEA inactive, NFkB transloc pot inactive and PLAP activator inactive.
Screening CCCCNC(=O)Nc1nnc(-c2ccccc2)o1 returned NFkB transloc inh inactive, HUVEC tox IL1B inactive, NFkB transloc pot inactive and PLAP activator 2.1.
CCOc1ccc2nc(Nc3nc4c(c(=O)[nH]3)CCC4)nc(C)c2c1 was read as TNAP act mid DEA inactive.
Cc1ccc(NC(=S)NNC(=O)c2c([N+](=O)[O-])c(C)nn2C)cc1 was read as NFkB transloc inh inactive, HUVEC tox IL1B inactive, NFkB transloc pot inactive and PLAP activator 2.5.
O=C(CC1(O)C(=O)Nc2ccccc21)c1cccnc1 (configuration not stated) was read as TNAP act mid DEA inactive and PLAP activator inactive.
Screening COc1ccc(O)c(/C=N\NC(=O)CCn2nnc3ccccc32)c1 returned NFkB transloc inh inactive, HUVEC tox IL1B inactive, NFkB transloc pot inactive and PLAP activator 2.1.
Cc1cc(N2CC(C(=O)NCc3cccs3)CC2=O)ccc1C(C)C (configuration not stated) was read as NFkB transloc inh 46, HUVEC tox IL1B inactive, NFkB transloc pot inactive and PLAP activator inactive.
Screening CCCNC(=O)Cn1cnc2sc(C(=O)Nc3cc(OC)c(OC)c(OC)c3)c(C)c2c1=O returned NFkB transloc inh inactive, HUVEC tox IL1B inactive, NFkB transloc pot inactive and PLAP activator inactive.
Cc1cc(N2CCC(C)CC2)nc(SCC(=O)c2ccccc2)n1 was read as NFkB transloc inh inactive, HUVEC tox IL1B inactive and NFkB transloc pot inactive.
`CN(c1ccccc1C(=O)Nc1ccc(S(=O)(=O)N2CCCCC2)cc1)S(C)(=O)=O` gave NFkB transloc inh 99.0, HUVEC tox IL1B 93.9, TNAP act mid DEA inactive, NFkB transloc pot inactive and PLAP activator inactive.
Screening O=C(O)c1cc(-c2ccccn2)n[nH]1 returned NFkB transloc inh inactive, HUVEC tox IL1B inactive, TNAP act mid DEA inactive, NFkB transloc pot inactive and PLAP activator 2.5.
`CCOc1ccc2nc3c(cc2c1)CN(CCCO)C(=NCCOC)S3` gave NFkB transloc inh inactive, HUVEC tox IL1B inactive, TNAP act mid DEA inactive, NFkB transloc pot inactive and PLAP activator inactive.
`Nn1c(SCc2nc3ccccn3c2Br)nnc1-c1cccnc1` gave NFkB transloc inh inactive, HUVEC tox IL1B inactive, TNAP act mid DEA inactive, NFkB transloc pot inactive and PLAP activator inactive.
CCN(CC)C(=O)C(=O)c1cccn1-c1ccccc1C#N was read as NFkB transloc inh inactive, HUVEC tox IL1B inactive, NFkB transloc pot inactive and PLAP activator inactive.
For NC1=NC2(CCCCC2)n2c(nc3ccccc32)N1 the results were NFkB transloc inh inactive, HUVEC tox IL1B inactive, TNAP act mid DEA inactive, NFkB transloc pot inactive and PLAP activator inactive.
